Measurements as given in PubChem BioAssay (NCATS).
Results filed as inconclusive are left out. Activity calls are given as the source filed them. Calls follow the shape of the dose curve; as a rule, active = well fitted curve in the direction sought with a large enough effect; inconclusive = small, poorly fitted or top-dose-only effect, or another doubt; inactive = no such curve, though single readings can be large; an effect the other way counts as inactive or inconclusive.

Key:
[1] = Quantitative highthroughput screen to assess conditional lethalithy of P12 Ichikawa cells grown in Human Plasma-Like Medium with dialyzed fetal bovine serum (HPLM+ds) (AID 1963879); settings: Potency: viability; also: nearly all actives have a fitted effect of over 35% in size; also: potency is read from the fitted curve at half-maximal effect; as to viability: series mostly up to about 46 µM
Summary of the method: (§1)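 Each medium arm—HPLM with 10% dialyzed FBS, or RPMI1640 with 5 mM glucose and 10% untreated or dialyzed FBS—was screened against an 11-point, 3-fold compound titration for 48 h at 37 °C, with CellTiter-Glo luminescence as endpoint.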

[2] = Quantitative highthroughput screen to assess conditional lethalithy of P12 Ichikawa cells grown in RPMI1640 with dialyzed fetal bovine serum (RPMI+ds) (AID 1963880); settings: Potency: P12-Ichikawa viability; also: nearly all actives have a fitted effect of over 35% in size; also: potency is read from the fitted curve at half-maximal effect;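 as to viability: 100% = DMSO wells and 0% = empty wells on each plate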
Summary of the method: as §1

[3] = Quantitative highthroughput screen to assess conditional lethalithy of SEM cells grown in Human Plasma-Like Medium with dialyzed fetal bovine serum (HPLM+ds) (AID 1963882); also: nearly all actives have a fitted effect of over 35% in size; also: potency is read from the fitted curve at half-maximal effect; as to viability: series mostly up to about 46 µM
Summary of the method: as §1

[4] = Quantitative highthroughput screen to assess conditional lethalithy of SEM cells grown in RPMI1640 with unreated serum (RPMI+s) (AID 1963883); also: nearly all actives have a fitted effect of over 35% in size; also: potency is read from the fitted curve at half-maximal effect;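 as to viability: 100% = DMSO wells and 0% = empty wells without cells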
Summary of the method: as §1

[5] = Quantitative highthroughput screen to assess conditional lethalithy of SEM cells grown in RPMI1640 with dialyzed fetal bovine serum (RPMI+ds) (AID 1963884); also: nearly all actives have a fitted effect of over 35% in size; also: potency is read from the fitted curve at half-maximal effect;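 as to viability: series mostly up to about 46 µM; 100% = DMSO control wells and 0% = empty wells without cells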
Summary of the method: as §1

[6] = Cellular viability qHTS for adrenocortical cancer (ACC) cell line NCI-H295R (AID 1963990); also: nearly all actives have a fitted effect of over 60% in size; also: potency is read from the fitted curve at half-maximal effect
Summary of the method: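 Viability of NCI-H295R after 48 h of treatment (final up to 46 uM) measured through cellular ATP luminescence.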

[7] = Quantitative highthroughput screen to assess conditional lethalithy of P12 Ichikawa cells grown in RPMI1640 with untreated serum (RPMI+s) (AID 1963881); settings: Potency: viability; also: nearly all actives have a fitted effect of over 35% in size; also: potency is read from the fitted curve at half-maximal effect;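 as to viability: series mostly up to about 46 µM; 100% = DMSO wells and 0% = empty wells without cells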
Summary of the method: as §1

[8] = Cellular viability qHTS for adrenocortical cancer (ACC) cell line SW-13 (AID 1963989); settings: SW-13 ACC cells viability, CellTiter-Glo, 48 h; activity (max response): hits give low values;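 also: cells grown in serum-free medium with ITS supplement; % is scaled to controls: 0 for no effect and ±100 for the full control effect; nearly all actives have a fitted effect of over 65% in size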
Summary of the method: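 Here, serum-free SW-13 cultures were dosed up to 46 uM. Following 48 h, ATP-dependent luminescence (CellTiter-Glo) reported viable cells, and logistic modeling produced IC50 values.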

Structure (SMILES)	Potency [1]	Potency [2]	Potency [3]	Potency [4]	Potency [5]	Potency [6]	Potency [7]	activity (max response) [8]
Cc1cc(N2CCOCC2)cc2[nH]c(-c3c(NC[C@@H](O)c4cccc(Cl)c4)cc[nH]c3=O)nc12	inactive	inactive	1480 nM (active)	1660 nM (active)	1870 nM (active)	5010 nM (active)	–	–
COC(=O)C=CC(=O)OC	935 nM (active)	1480 nM (active)	–	1320 nM (active)	2640 nM (active)	–	2640 nM (active)	–
NC(=O)c1cnc(N[C@@H]2CCCC[C@@H]2N)nc1Nc1cccc(-n2nccn2)c1	–	inactive	11700 nM (active)	–	–	–	–	–
CNC(=O)c1ccc(Nc2cc(Nc3ccccc3S(=O)(=O)C(C)C)c3cc[nH]c3n2)nc1	2350 nM (active)	–	–	1480 nM (active)	1050 nM (active)	–	1870 nM (active)	–
O=c1[nH]c(=O)n([C@H]2C[C@@H](O)[C@@H](CO)O2)cc1F	83.3 nM (active)	74.3 nM (active)	23.5 nM (active)	2350 nM (active)	–	–	–	–
CON=C(C(=O)N[C@@H]1C(=O)N2C(C(=O)OCOC(=O)C(C)(C)C)=C(C=Cc3scnc3C)CS[C@H]12)c1csc(N)n1	–	16600 nM (active)	inactive	9350 nM (active)	–	–	14800 nM (active)	–
C[C@]12C=CC(=O)C=C1CC[C@@H]1[C@@H]2[C@@H](O)C[C@@]2(C)[C@@H]1CC[C@]2(O)C(=O)CO	16600 nM (active)	–	6620 nM (active)	–	–	–	6620 nM (active)	–
O=c1[nH]c(=O)n([C@H]2C[C@@H](O)[C@@H](CO)O2)cc1C(F)(F)F	1180 nM (active)	–	–	9350 nM (active)	1870 nM (active)	–	3720 nM (active)	–
CCOC1OC(=O)C[C@H]1NC(=O)[C@@H]1CCCN1C(=O)[C@@H](NC(=O)c1ccc(N)c(Cl)c1)C(C)(C)C (stereo partly drawn)	1660 nM (active)	3320 nM (active)	inactive	–	inactive	–	1870 nM (active)	–
N#CC(=C(N)Sc1ccc(N)cc1)c1ccccc1C(F)(F)F	–	inactive	–	–	–	–	2960 nM (active)	–
CCOc1ccccc1N=Nc1c(C)[nH]n(-c2nc(-c3ccccc3)cs2)c1=O	16600 nM (active)	inactive	5260 nM (active)	6620 nM (active)	7430 nM (active)	inactive	inactive	-16.4% (inactive)
COc1cc2nc(N(C)CCCNC(=O)C3CCCO3)nc(N)c2cc1OC (stereo not drawn)	inactive	inactive	inactive	inactive	inactive	inactive	inactive	–
CC(C)OC(=O)[C@H](C)N[P@](=O)(OC[C@H]1O[C@@H](n2ccc(=O)[nH]c2=O)[C@](C)(F)[C@H]1O)Oc1ccccc1	1320 nM (active)	–	4690 nM (active)	–	8330 nM (active)	–	–	–
CC(=O)ON=C1C(c2c(O)[nH]c3cc(Br)ccc23)=Nc2ccccc21	20900 nM (active)	–	1180 nM (active)	–	935 nM (active)	–	–	–
CCC(=C(c1ccc(O)cc1)c1ccc(OCCNC)cc1)c1ccccc1	4180 nM (active)	–	13200 nM (active)	7430 nM (active)	–	–	–	–
